# Measurements published in PubChem BioAssay (NCATS).
# Where “and” joins values, the source holds several entries; their conditions need not be identical. Equal entries are not always repeated. Values without a mark were called inactive. Inconclusive results are not listed. Where a structure was tested more than once in an assay, its records may differ in their call. Calls of active or inactive are those of the source. Unless noted, calls follow the shape of the dose curve; as a rule, active = well fitted curve in the direction sought with a large enough effect; inconclusive = small, poorly fitted or top-dose-only effect, or another doubt; inactive = no such curve, though single readings can be large; an effect the other way counts as inactive or inconclusive.
# Tests used:
# [1] = molecular target: T1, Hexokinase-4 (Homo sapiens) + Glucokinase regulatory protein (Homo sapiens) (UniProt P35557+Q14397); assay: qHTS assay for inhibitors of recombinant human GCK-GKRP interaction: Diaphorase-coupled assay (AID 743205)
# T1 sequence (P35557 whole entry, looked up): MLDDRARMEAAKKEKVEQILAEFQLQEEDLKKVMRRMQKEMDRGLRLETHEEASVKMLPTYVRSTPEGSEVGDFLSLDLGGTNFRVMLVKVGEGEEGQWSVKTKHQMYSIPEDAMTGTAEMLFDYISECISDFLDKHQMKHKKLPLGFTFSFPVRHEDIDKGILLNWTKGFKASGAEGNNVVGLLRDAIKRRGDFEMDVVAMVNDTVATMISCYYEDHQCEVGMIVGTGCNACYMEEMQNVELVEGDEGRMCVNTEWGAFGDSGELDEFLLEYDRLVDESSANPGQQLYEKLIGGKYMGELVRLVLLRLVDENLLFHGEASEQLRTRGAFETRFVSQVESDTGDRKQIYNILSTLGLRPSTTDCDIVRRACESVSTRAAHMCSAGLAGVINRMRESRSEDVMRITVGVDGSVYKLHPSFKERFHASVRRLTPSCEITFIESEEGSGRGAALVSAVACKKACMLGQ
# T1 sequence (Q14397 whole entry, looked up): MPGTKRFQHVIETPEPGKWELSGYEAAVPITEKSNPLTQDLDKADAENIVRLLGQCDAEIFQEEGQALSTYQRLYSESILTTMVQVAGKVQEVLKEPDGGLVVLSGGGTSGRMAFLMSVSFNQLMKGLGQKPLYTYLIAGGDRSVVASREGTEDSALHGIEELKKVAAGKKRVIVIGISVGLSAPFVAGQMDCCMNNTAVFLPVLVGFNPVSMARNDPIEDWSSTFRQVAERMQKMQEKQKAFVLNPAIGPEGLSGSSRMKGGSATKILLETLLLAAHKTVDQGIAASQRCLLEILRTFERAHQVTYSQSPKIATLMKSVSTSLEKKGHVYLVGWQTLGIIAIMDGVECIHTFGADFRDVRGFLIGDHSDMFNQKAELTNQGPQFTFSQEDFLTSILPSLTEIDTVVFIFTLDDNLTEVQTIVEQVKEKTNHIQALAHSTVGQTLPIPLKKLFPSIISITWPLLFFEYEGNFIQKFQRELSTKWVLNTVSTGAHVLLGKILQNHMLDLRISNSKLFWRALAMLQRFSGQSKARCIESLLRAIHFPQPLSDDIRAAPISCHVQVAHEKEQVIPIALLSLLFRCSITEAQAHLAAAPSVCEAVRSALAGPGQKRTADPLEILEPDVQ
# How it was run: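 Resorufin fluorescence (525/590 nm), read each minute over 30 min, reports GCK activity coupled via G6PDH and diaphorase. Reaction: 10 nM GST-GCK, 10 nM FLAG-GKRP, 5 mM glucose, 0.4 mM ATP, 0.15 mM NADP+, 0.1 mM resazurin.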
# [2] = molecular target: T1, Hexokinase-4 (Homo sapiens) + Glucokinase regulatory protein (Homo sapiens); assay: qHTS assay for inhibitors of recombinant human GCK-GKRP interaction: ADP-Glo assay (AID 743206);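 also: plate controls were DMSO plus enzyme for no effect and no enzyme for full effect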
# How it was run: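 Pin-transferred compounds meet a 15 nM GST-GCK/15 nM FLAG-GKRP/2 uM S6P mix (dispense concentrations). ATP is then added to 0.4 mM final with 5 mM glucose, and the reaction runs 60 min at room temperature. ADP is quantified luminescently.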
# [3] = molecular target: T1, Hexokinase-4 (Homo sapiens) + Glucokinase regulatory protein (Homo sapiens); assay: qHTS assay for inhibitors of recombinant human GCK-GKRP interaction: HTRF assay (AID 743207);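 also: 0% = DMSO with GCK present and -100% = DMSO wells lacking GCK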
# How it was run: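 HTRF read-out (ex 320 nm; 615/665 nm emission) after 60 min RT equilibration of 5 nM GST-GCK, 5 nM FLAG-GKRP, 2 uM S6P, compound and anti-FLAG/anti-GST detection antibodies; signal normalized between DMSO wells with and without GCK.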
# [4] = qHTS Assay for Identifying Gametocytocidal Compounds (AID 743244); also: potency is read from the fitted curve at half-maximal effect;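 as to max response: % is scaled to controls: 0 for no effect and ±100 for the full control effect; actives lower the fluorescent signal which means gametocytes are killed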; conditions: P. falciparum 3D7 stage III-V gametocytes, alamarBlue, 72 h; max response: hits give low values
# How it was run: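 Viability read-out was resazurin reduction (alamarBlue, 24 h) measured at Ex 525/Em 598 nm. Beforehand, late-stage (III-V) 3D7 P. falciparum gametocytes at 20,000 cells/well were incubated with compound 72 h at 37C under 5% CO2.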
# [5] = qHTS assay for small molecule agonists of the antioxidant response element (ARE) signaling pathway measured by Nrf2-dependant transcriptional activity (AID 720636; active = well fitted curve in the direction sought with a large enough effect in the repeat runs; an effect the other way counts as inactive or inconclusive;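 also: HepG2 cells with an ARE-driven luciferase reporter; % of control where 0% means no effect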)
# How it was run: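 Attachment 6 hr at 37 C, then compound versus DMSO vehicle for 16 hr in ARE-luc HepG2 cells (1% dialyzed FBS); luminescence recorded 30 min after ONE-Glo addition at room temperature.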
# [6] = qHTS assay for small molecule antagonists of the retinoid-related orphan receptor gamma (ROR-gamma) signaling pathway - cell viability counter screen (AID 720652; active = well fitted curve in the direction sought with a large enough effect in the repeat runs; an effect the other way counts as inactive or inconclusive;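 also: compound exposure lasted 16 hr before ATP read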; also: potency is read from the fitted curve at half-maximal effect)
# How it was run: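 CHO RORE-LUC/TET-ROR line, 1,000 cells/well, 37 C 5% CO2 5 hr; cpd or DMSO + doxycycline induction, 16 hr. CellTiter-Glo, 30 min RT, luminescence = ATP content.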
# [7] = qHTS assay for small molecule agonists of the antioxidant response element (ARE) signaling pathway measured by Nrf2-dependant transcriptional activity - cell viability counter screen (AID 720653; active = well fitted curve in the direction sought with a large enough effect in the repeat runs; an effect the other way counts as inactive or inconclusive; also: potency is read from the fitted curve at half-maximal effect; as to max response: % is scaled to controls: 0 for no effect and ±100 for the full control effect); conditions: ARE-bla HepG2 viability, CellTiter-Glo ATP luminescence, 16 h; max response: hits give low values
# How it was run: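 ARE-bla HepG2 cells (2,000/well) rested 5 hrs at 37C/5% CO2, then exposed to compounds in DMSO for 16 hrs. Viability was read in the same wells as intracellular ATP by luminescence, 30 min at room temperature after reagent addition.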
# [8] = qHTS assay for cell viability of HEK293 cells (AID 743288); conditions: ATP luminescence (CellTiter-Glo), 18 h, hits give low values; also: % is scaled to controls: 0 for no effect and ±100 for the full control effect; nearly all actives have a fitted effect of over 50% in size
# How it was run: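 ATP luminescence (CellTiter-Glo) reports metabolically competent cell number after parental HEK293 cells, 2,000/well, were treated with DMSO-dissolved compounds for 18 h at 37 C; reagent incubation 30 min, room temperature.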
# [9] = qHTS assay for cell viability of the p53RE-bla HCT-116 cell line (AID 743292); also: nearly all actives have a fitted effect of over 55% in size; also: potency is read from the fitted curve at half-maximal effect
# How it was run: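 Compound-exposed HCT-116 (p53RE-bla) cells, 4,000 per well, were kept 16 h at 37 C following a 5 h preincubation. Cell number was estimated from total ATP by CellTiter-Glo luminescence read after 30 min at room temperature.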
# [10] = qHTS for Activators of Parkin Expression: LOPAC Validation Assay (FLuc Reporter) (AID 720573;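 also: 0% = DMSO and 100% = positive control compounds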)
# How it was run: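 FLuc luminescence read-out from a neuronal line expressing a Parkin-promoter-driven coincidence reporter. Cells treated 24 h at 37 C, 5% CO2 with compounds at 7 concentrations; signal increase normalized to DMSO and positive control.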
structure (smiles),measurement,setting,value
CCN(CC)C(C)CN1c2ccccc2Sc2ccccc21 (stereo not drawn),outcome,[1],inactive
same,outcome,[2],inactive
same,outcome,[3],inactive
same,max response,[4],2.08% and 2.32%
CC1(C)[C@@H]2CC[C@@]1(C)C(=O)C2,outcome,[5],inactive
same,Potency,[6],inactive
same,max response,[7],-10.3%
same,max response,[4],-6.95%
same,max response,[8],-3.96%
same,Potency,[9],inactive
O=S(=O)(O)NC1CCCCC1,outcome,[5],inactive
same,max response,[7],2.33%
same,max response,[4],-6.77%
same,max response,[8],-0.923%
same,Potency,[9],inactive
Oc1cccc(O)c1,outcome,[5],inactive
same,max response,[7],0.509%
same,max response,[4],-1.48%
same,max response,[8],11.8%
same,Potency,[9],inactive
NC(=O)N/N=C/c1ccc([N+](=O)[O-])o1,Potency,[6],inactive
same,max response,[7],-20.9%
same,Potency,[4],35.5 µM (active)
same,max response,[4],4.19%
same,max response,[8],-5.04% and -17.6%
same,Potency,[9],inactive
OCc1cc(C(O)CNCCCCCCOCCCCc2ccccc2)ccc1O (stereo not drawn),outcome,[10],inactive
same,outcome,[2],inactive
same,outcome,[3],inactive
same,Potency,[4],10 µM (active)
[Cl][In]([Cl])[Cl],Potency,[6],inactive
same,max response,[7],5.32%
same,max response,[4],-7.04% and -5.36%
same,max response,[8],7.88%
same,Potency,[9],inactive
CCCCCCCCCCCCOS(=O)(=O)O,outcome,[5],inactive
same,Potency,[6],inactive
same,max response,[7],-1.36% [middle of 4 runs]
same,max response,[4],14.3%
same,max response,[8],-2.66% [middle of 4 runs]
same,Potency,[9],inactive
CC(O)COc1ccccc1 (stereo not drawn),outcome,[5],inactive
same,max response,[7],-6.41%
same,max response,[4],8.99%
same,max response,[8],1.97%
same,Potency,[9],inactive
Cc1c(O)cccc1C(=O)N[C@@H](CSc1ccccc1)[C@H](O)CN1C[C@H]2CCCC[C@H]2C[C@H]1C(=O)NC(C)(C)C,outcome,[5],inactive
same,Potency,[6],66.8 µM (active)
same,Potency,[7],44.7 µM (active)
same,max response,[4],0.0084%
same,Potency,[9],28.2 µM (active)
Nc1ccc(S(=O)(=O)Nc2nccs2)cc1,outcome,[5],inactive
same,Potency,[6],inactive
same,max response,[7],-8.72%
same,max response,[4],3.15%
same,max response,[8],-1.59%
same,Potency,[9],inactive
CCOC(=O)c1ccc(O)cc1,max response,[7],-0.862%
same,max response,[4],10.3%
same,max response,[8],-3.62%
same,Potency,[9],inactive
NCCNCCNCCN,outcome,[5],inactive
same,Potency,[6],inactive
same,max response,[7],-12.2%
same,max response,[4],-8.14%
same,max response,[8],-5.67%
same,Potency,[9],inactive
NCCNCCNCCNCCN,outcome,[5],inactive
same,Potency,[6],inactive
same,max response,[7],-13.9% and 10.9%
same,max response,[4],-2.7%
same,max response,[8],-15.2% and 3.69%
same,Potency,[9],inactive
COc1ccccc1O,outcome,[5],inactive
same,Potency,[6],inactive
same,max response,[7],0.99% and -1.64% and 4.12%
same,max response,[4],-0.65%
same,max response,[8],2.42% and 2.72% and -4.36%
same,Potency,[9],inactive
C[C@](N)(Cc1ccc(O)cc1)C(=O)O,outcome,[1],inactive
same,outcome,[2],inactive
same,outcome,[3],inactive
same,max response,[4],18.5% and 8.95%
